Reference: PubChem BioAssay
Where “and” joins values, the source holds several entries; their conditions need not be identical. Identical values can stand only once. Calls of active or inactive are those of the source.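 How the source made its calls, unless noted: active means inhibition at or above 50% relative to wild type and mutant plate controls; inactive means inhibition below 50%.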

Columns and labels:
[1] = inhibitors of TNFa-induced NFkB p65 translocation, primary screen, imaging, HUVEC, MLSMR starter and 10KST1 sets (AID 438;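 active means inhibition above 20% together with a positive visual image hit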;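 further: compound added about 3h40 before a 20 min TNFalpha stimulation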;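 on inhibition: signal is the nuclear over cytoplasmic p65 intensity ratio per well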); conditions: HUVEC TNFa-induced p65 nuclear translocation; cell count: measured here: nuclei count (cytotoxicity indicator), at 2.08 µM; inhibition: at 2 µM, stronger effect = higher value, 0% TNFa-plus-vehicle, 100% no-TNFa wells
[2] = inhibitors of mutant huntingtin aggregation, primary screen, imaging, exon1htt(103Q)mCFP cells, high-content imaging (AID 483;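 active means visual image review flags a hit and inhibition of aggregation exceeds 20%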;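 further: compound exposure lasted 3 days before fixation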;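 on nuclei count: percent of the per-plate median nuclei count of sample wells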); conditions: exon1htt(103Q)mCFP cell line, aggregate imaging, at 2 µM; inhibition of aggregation: stronger effect = higher value; nuclei count: measured here: cell count, toxicity
[3] = inhibitors of E-selectin induction by TNFa, primary screen, imaging, HUVEC, immunofluorescence, MLSMR starter and 10KST1 sets (AID 487;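 active means visually confirmed hit in the image check and inhibition above 20%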;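 on inhibition: signal is fraction of cell area covered by stained E-selectin grains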;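 on nuclei count: 100% = median nuclei count of all wells on the same plate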); conditions: HUVEC TNFalpha-induced E-selectin immunofluorescence imaging, at 2 µM; inhibition: stronger effect = higher value; nuclei count: measured here: cell number, toxicity
[4] = DUSP6 inhibitors restoring Erk phosphorylation by chemical complementation, primary imaging in DUSP6-transfected HeLa (AID 609;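 active means compounds giving at least 50% inhibition in the cell-based MKP-3 phosphatase rescue imaging test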;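 on inhibition: phospho-Erk level distribution per well compared with pooled transfected vehicle control wells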); conditions: HeLa MKP-3 transfected, phospho-Erk imaging KS statistic, at 10 µM, cells stimulated with TPA for 15 min
[5] = molecular target: Dual specificity protein phosphatase 6 (Homo sapiens) (UniProt Q16828); experiment: as above; conditions: HeLa MKP-3 transfected, phospho-Erk imaging KS statistic; at 10 µM; stronger effect = higher value; cells stimulated with TPA for 15 min
[6] = molecular target: Voltage-gated potassium channel subunit beta-2 (Rattus norvegicus) (UniProt P62483); experiment: KvBeta enzyme negative modulators, primary screen, biochemical, NADPH fluorescence (AID 622;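 active means fluorescence slope higher than the sample average by over 3 SD, cut at about -0.22 in these data, passing the limit was not always enough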;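 further: slope of raw intensity against log time taken from 70 to 1610 s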); conditions: recombinant KvBeta, 4-cyanobenzaldehyde reduction, at 10 µM, stronger effect = higher value
[7] = molecular target: Voltage-gated potassium channel subunit beta-2 (Rattus norvegicus) (UniProt P62483); experiment: KvBeta positive modulators, primary screen, biochemical, NADPH fluorescence (AID 623;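 active means NADPH fluorescence slope more negative than the mean of all samples by about 3 SD, 99.7% confidence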;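 further: fluorescence intensity change per second fitted from 20 to 320 s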); conditions: Recombinant KvBeta, NADPH fluorescence decrease slope, 10 min; at 10 µM; stronger effect = lower value
[8] = molecular target: Alpha-2C adrenergic receptor (Homo sapiens) (UniProt P18825); experiment: modulators of alpha2C/GIRK thallium flux, primary screen, cell-based, HEK293 alpha2C/GIRK1/2 (AID 624;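 active means fluorescence slope after compound addition differing from the mean of all screened samples at 99.7% confidence, in either direction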;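 further: slope of fluorescence ratio to pre-addition baseline per second over 15 to 24 s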); conditions: thallium flux BTC fluorescence, at 10 µM, actives lie on both sides
[9] = inhibitors of larval lipid processing in zebrafish, primary screen, whole organism, PED6 fluorescence, gall bladder and intestine (AID 686;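 active means a full or partial loss of lipid-probe fluorescence in the fish gall bladder, intestine or both, judged by eye; inactive means no fluorescence loss, or compound toxic to the fish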;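 further: larvae 5 to 7 days old with five fish per well; signal comes from phospholipase A2 cleavage of quenched PED6 carried via bile; overnight exposure to compound and PED6 before scoring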); conditions: Zebrafish larvae PED6 lipid processing, fluorescence scoring; screened at 20 µM (by protocol)
[10] = inhibitors of Chlamydomonas gravitaxis, primary screen, whole organism, Chlamydomonas reinhardtii, WT vs cilia-less mutant, absorbance, 96-well (AID 463189); conditions: OD600 absorbance, 2 days, at 10 µM, stronger effect = higher value;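 further: 0% = wild type cc124 cells in DMSO and 100% = ciliumless bld1 mutant cells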
[11] = inhibitors of Sendai virus-induced IRF3 signaling, primary screen, TLR/RLR signaling modifier project, cell-based, Sendai virus stimulus, luciferase, 10K MLSCN set (AID 602276;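 active means inhibition at or above 50% at 10 µM; inactive means inhibition below 50%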;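 further: firefly luciferase from ISG56 promoter only with Renilla not read in this screen; 0% = Sendai virus plus DMSO and 100% = medium plus DMSO without virus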); conditions: HEK293 RL24 IRF3 luciferase reporter, at 10 µM, stronger effect = higher value
[12] = inhibitors of poly I:C-induced TLR3 signaling, primary screen, cell-based, poly I:C stimulus, luciferase, 10K MLSCN set (AID 602277;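 active means inhibition of the reporter signal at or above 50%; inactive means inhibition below 50%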); conditions: HEK293-TLR3 RL24 IRF3 luciferase reporter, at 10 µM, stronger effect = higher value
[13] = measured here: cell density z-score
[14] = measured here: nuclear c-Myc green intensity z-score
[15] = measured here: nuclear pErk red intensity z-score, stronger effect = higher value

Alpha-2C adrenergic receptor (Homo sapiens), sequence (P18825 whole entry, looked up): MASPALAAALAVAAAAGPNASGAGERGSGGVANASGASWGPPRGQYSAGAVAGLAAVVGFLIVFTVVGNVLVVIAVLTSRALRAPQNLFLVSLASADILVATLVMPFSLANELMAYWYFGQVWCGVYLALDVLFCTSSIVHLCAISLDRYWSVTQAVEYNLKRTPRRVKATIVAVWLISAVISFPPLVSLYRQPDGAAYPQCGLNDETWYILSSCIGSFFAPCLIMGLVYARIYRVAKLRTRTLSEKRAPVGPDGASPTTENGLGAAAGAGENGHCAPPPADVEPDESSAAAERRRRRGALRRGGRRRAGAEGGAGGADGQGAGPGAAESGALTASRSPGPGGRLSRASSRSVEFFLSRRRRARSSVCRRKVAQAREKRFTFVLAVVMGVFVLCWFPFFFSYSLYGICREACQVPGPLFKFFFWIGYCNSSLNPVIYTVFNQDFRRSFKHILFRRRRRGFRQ
Dual specificity protein phosphatase 6 (Homo sapiens), sequence (Q16828 whole entry, looked up): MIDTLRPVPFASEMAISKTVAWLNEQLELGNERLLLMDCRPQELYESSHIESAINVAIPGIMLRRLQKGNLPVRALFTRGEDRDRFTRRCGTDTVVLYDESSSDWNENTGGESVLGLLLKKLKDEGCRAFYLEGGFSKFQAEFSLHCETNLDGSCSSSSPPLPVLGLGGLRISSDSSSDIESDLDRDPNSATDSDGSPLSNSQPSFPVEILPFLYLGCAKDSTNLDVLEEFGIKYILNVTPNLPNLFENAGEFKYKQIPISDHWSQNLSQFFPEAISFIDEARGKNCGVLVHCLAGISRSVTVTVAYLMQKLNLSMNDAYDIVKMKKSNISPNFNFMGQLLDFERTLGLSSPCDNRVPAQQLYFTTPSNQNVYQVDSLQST
Voltage-gated potassium channel subunit beta-2 (Rattus norvegicus), sequence (P62483 whole entry, looked up): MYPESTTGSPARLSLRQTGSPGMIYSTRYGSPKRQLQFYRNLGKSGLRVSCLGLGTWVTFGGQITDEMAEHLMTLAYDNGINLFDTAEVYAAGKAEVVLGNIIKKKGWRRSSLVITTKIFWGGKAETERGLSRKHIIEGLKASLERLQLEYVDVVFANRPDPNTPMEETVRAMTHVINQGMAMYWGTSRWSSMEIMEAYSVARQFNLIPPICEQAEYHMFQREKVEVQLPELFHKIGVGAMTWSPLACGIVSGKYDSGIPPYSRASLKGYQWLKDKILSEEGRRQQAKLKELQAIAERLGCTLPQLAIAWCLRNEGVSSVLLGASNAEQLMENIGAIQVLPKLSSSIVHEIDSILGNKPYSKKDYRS

Compound	cell count [1]	inhibition [1]	inhibition of aggregation [2]	nuclei count [2] [%]	inhibition [3]	nuclei count [3] [%]	z-score [4, 13]	z-score [4, 14]	z-score [4, 15]	inhibition [5]	fluorescence slope [6]	NADPH fluorescence slope [7]	slope [8]	outcome [9]	inhibition [10]	inhibition [11]	inhibition [12]
CCC[C@@H]1C[C@@H](C(=O)N[C@H]([C@@H](C)O)[C@H]2O[C@H](SC)[C@H](O)[C@@H](O)C2O)N(C)C1 (some centres not stated)	619	-4.3% (inactive)	2.3% (inactive)	101	-57.7% (inactive)	123	-0.311	-0.277	0.417	8% (inactive)	-0.465 (inactive)	2.2e-06 (inactive)	0.0059 (inactive)	inactive	35.8% (inactive)	19.5% (inactive)	27.3% (inactive)
OC(CCN1CCCCC1)(c1ccccc1)c1ccccc1	674	-1.6% (inactive)	-18% (inactive)	108	-75.5% (inactive)	114	0.144	-1.15	-0.931	-0.493% (inactive)	-0.458 (inactive)	-3.9e-05 (inactive)	0.00533 (inactive)	inactive	-6.75% (inactive)	16.1% (inactive)	48% (inactive)
C[C@]12CCC(=O)C=C1CC[C@@H]1[C@@H]2[C@@H](O)C[C@@]2(C)[C@H]1CC[C@]2(O)C(=O)CO	526	1.3% (inactive)	-3.8% (inactive)	63.5	-35.4% (inactive)	94.1	-3.38	-0.793	-0.0815	5.42% (inactive)	-0.459 (inactive)	-3.2e-05 (inactive)	0.00455 (inactive)	inactive	2.91% (inactive) and -18.2% (inactive)	4.18% (inactive)	38.7% (inactive)
CC(=O)OCC(=O)[C@@]1(O)[C@H](C)C[C@H]2[C@@H]3CCC4=CC(=O)C=C[C@]4(C)[C@@]3(F)[C@@H](O)C[C@@]21C	499	-5.8% (inactive)	0.4% (inactive)	45.5	-54.1% (inactive)	112	-0.698	0.622	-0.569	-4.44% (inactive)	-0.495 (inactive)	-3.4e-05 (inactive)	0.00493 (inactive)	inactive	26.6% (inactive)	14.1% (inactive)	31.9% (inactive)
CN1CC=C2C(C#N)=C(N)C(C#N)(C#N)[C@H](c3cccc(Cl)c3)C2C1 (some centres not stated)	642	-6% (inactive)	-38.1% (inactive)	98.3	-18.6% (inactive)	125	0.015	5.62	0.205	71% (inactive)	-0.368 (inactive)	-4.7e-05 (inactive)	0.00551 (inactive)	inactive	5.27% (inactive)	13.6% (inactive)	24.1% (inactive)
NS(=O)(=O)c1cc2c(cc1Cl)NC=NS2(=O)=O	531	-6.4% (inactive)	-4.4% (inactive)	92.2	13.8% (inactive)	108	0.808	0.404	-1.03	23.2% (inactive)	-0.492 (inactive)	-0.000201 (active)	0.00527 (inactive)	inactive	11.8% (inactive) and 7.71% (inactive)	-14.2% (inactive)	-10.5% (inactive)
CCOC(=O)CSC1=C(C#N)C(=O)NC2(CCCCC2)S1	580	-10.9% (inactive)	-5.9% (inactive)	108	-43.8% (inactive)	131	-1.03	0.989	0.0798	-7.86% (inactive)	-0.497 (inactive)	-4.9e-05 (inactive)	0.00597 (inactive)	inactive	-1.64% (inactive)	8.53% (inactive)	100% (active)
CCNC(=O)N(C(=O)NCC)n1c(C)nnc1C	615	-11.1% (inactive)	16.9% (inactive)	96.4	28.7% (inactive)	130	-1.98	1.53	-0.158	1.12% (inactive)	-0.413 (inactive)	-6e-05 (inactive)	0.00476 (inactive)	inactive	11% (inactive)	9.47% (inactive)	14% (inactive)
S=C(N=Nc1ccccc1)NNc1ccccc1	456	-24.6% (inactive)	15.4% (inactive)	97.4	-51.9% (inactive)	122	0.583	-0.233	0.888	-2.46% (inactive)	-0.552 (inactive)	-4.2e-05 (inactive)	0.0111 (inactive)	inactive	12.8% (inactive)	-11.4% (inactive)	-44.3% (inactive)
C=CCn1c(N)c(C(=O)OC(C)(C)C)c2nc3ccccc3nc21	370	-11.7% (inactive)	-9.4% (inactive)	100	-104% (inactive)	124	1.71	-2	-1.69	-2.59% (inactive)	-0.257 (inactive)	0.000211 (inactive)	0.00615 (inactive)	inactive	12.3% (inactive)	12.2% (inactive)	-1.21% (inactive)
CCC(C)n1ncn(-c2ccc(N3CCN(c4ccc(OCC5COC(Cn6cncn6)(c6ccc(Cl)cc6Cl)O5)cc4)CC3)cc2)c1=O (configuration not stated)	587	3.2% (inactive)	-63.7% (inactive)	140	-162% (inactive)	121	0.653	-0.579	-0.684	1.38% (inactive)	-0.456 (inactive)	-5.2e-05 (inactive)	0.00423 (inactive)	inactive	5.29% (inactive)	33.8% (inactive)	4.61% (inactive)
